“And” between values parts separate entries of the source, which are not always exact repeats. Identical values can stand only once. Inconclusive results are not listed. A call without a number means that no potency is given here. A number with no mark means an inactive call. The source made the active and inactive calls. Calls follow the shape of the dose curve; as a rule, active = well fitted cell-killing curve with a large enough effect in the repeat runs; inconclusive = weak or mixed curves, or effect the other way; inactive = flat fitted curve, though single readings scatter.
assay: qHTS RealTime-Glo MT Cell Viability Assay in HEK293 cells - 8 hour (AID 1224887); conditions: RealTime-Glo luminescence; series mostly up to 76.8 µM; also: nearly all actives have a fitted effect of over 50% in size; as to activity change, negative = cytotoxicity: top concentration of the series differs between compounds
Text: U.S. Tox21 Program National Center for Advancing Translational Sciences [NCATS] NIH Chemical Genomics Center [NCGC] U.S. Environmental Protection Agency [EPA] National Institutes of Environmental Health Sciences [NIEHS] National Toxicology Program [NTP] U.S. Food and Drug Administration [FDA] Tox21 Assay Overview: Measure of cell viability is critical in the cell-base assay. Analysis of cell viability is necessary for the characterization of cell responses to cytotoxic drugs and environmental stress. A RealTime-Glo MT Cell Viability Assay to monitor cell viability in real time of continues cell culture during 40 hours of compound treatment was used to screen Tox21 10K library compounds in Hek293 cells. The RealTime-Glo MT Cell Viability Assay is a nonlytic, homogeneous, bioluminescent method to measure cell viability in real time using a simple, plate-based method. The assay involves adding NanoLuc luciferase and a cell-permeant prosubstrate to cells in culture. Viable cells reduce the proprietary prosubstrate to generate a substrate for NanoLuc luciferase. This substrate diffuses from cells into the surrounding culture medium, where it is rapidly used by the NanoLuc Enzyme to produce a luminescent signal. The signal correlates with the number of viable cells, making the assay well suited for cytotoxicity studies.
Tox21 Assay Protocol Summary: The mixture of Hek293 cell suspension and reagents were dispensed at 600cells/6 ul/well in 1536-well tissue culture treated black solid bottom plates using a Multidrop dispenser. After the assay plates were incubated at a 37 C/5% CO2 incubator for 5 hours, 23 nL of compounds dissolved in DMSO, positive and negative controls was transferred to the assay plate by a pintool work station. The plates were incubated at 37 C for 40 hours. The luminescence intensity were measured at 0h, 8h, 16h, 24h, 32h and 40h time points using ViewLux plate reader during compound treatment.
Potency is read from the fitted curve at half-maximal effect.

| SMILES | Potency | activity change, negative = cytotoxicity |
| --- | --- | --- |
| C=CC(C)(CCC=C(C)C)OC(=O)/C=C/c1ccccc1 (stereo not given) | inactive |  |
| OCCCCl | inactive |  |
| CCC(C)C(=O)OC (stereo not given) | inactive |  |
| C=CC(=O)OCC(O)COc1ccccc1 (stereo not given) | inactive |  |
| CCc1c(C(=O)O)c(=O)cnn1-c1ccc(Cl)cc1 | inactive |  |
| C[Si](C)O[Si](C)C | inactive |  |
| CCCSS/C(CCO)=C(\C)N(C=O)Cc1cnc(C)nc1N | inactive |  |
| CN(C)c1ccc(N=Nc2ccccc2C(=O)O)cc1 | inactive |  |
| NC1(c2ccc(-c3nc4ccn5c(=O)[nH]nc5c4cc3-c3ccccc3)cc2)CCC1 | 10.7 µM (active) |  |
| CCN(CC)c1cccc(C)c1 | inactive |  |
| ClC/C=C\CCl | inactive |  |
| O=C(O)CCCCCCC(=O)O | inactive |  |
| Cc1ccc(O)cn1 | inactive |  |
| CCCCCCCCCCCCCOP(=O)(O)O | inactive |  |
| CN(C)CCCN1c2ccccc2CCc2ccccc21 | inactive |  |
| CCCCCCOc1cc(C)c(O)c(C)c1C | 14 µM (active) |  |
| Cc1ccc(-n2[nH]c(C)c(N=Nc3cccc(-c4cccc(C(=O)O)c4)c3O)c2=O)cc1C | inactive |  |
| CC(C)(C)c1n[nH]c(=O)n(N)c1=O | inactive |  |
| CN1CCN(C2Cc3ccccc3Sc3ccc(Cl)cc32)CC1 (stereo not given) | inactive |  |
| Oc1ccc(-c2ccc(O)cc2)cc1 | inactive |  |

| SMILES | Potency | activity change, negative = cytotoxicity |
| --- | --- | --- |
| CCCCCCCCCCCC(=O)N(CC)CC | inactive |  |
| c1cc(OCC2CO2)cc(OCC2CO2)c1 (stereo not given) | inactive |  |
| CC1=C(/C=C/C(C)=C/C=C/C(C)=C/C(=O)Nc2ccc(O)cc2)C(C)(C)CCC1 | 710 nM (active) and 239 nM (active) |  |
| C/C=C/C=N/NC(=O)c1ccncc1 | inactive |  |
| CCC(=O)CC(C)CC (stereo not given) |  | 3.45% [at 0.29 µM] |
| CCN(CC)c1ccc(N)cc1 | 20 µM (active) |  |
| CCCCOC(=O)C(C)CC (stereo not given) | inactive |  |
| CCC(C)c1ccccc1 (stereo not given) | inactive |  |
| COc1nccnc1CC(C)C | inactive |  |
| COc1ccccc1OCCNCC(O)COc1cccc2[nH]c3ccccc3c12 (stereo not given) | 16.9 µM (active) |  |
| NC(=O)C(=O)N/N=C/c1ccc([N+](=O)[O-])o1 | inactive |  |
| COc1ccccc1C=O | inactive |  |
| CC=O | inactive |  |
| CCOC(=O)CC(C)O (stereo not given) | inactive |  |
| CCOC(OCC)C(=O)c1ccccc1 | inactive |  |
| CCCCCCCCCCCCCc1ccccc1 | inactive |  |
| O=C(O)c1cccc(Cl)n1 | inactive |  |
| CCc1ccc(C)nc1 | inactive |  |
| CCOC(=O)[C@@](C)(N)Cc1ccc(O)c(O)c1 | inactive |  |
| CC1CCCCC1 | inactive |  |

From PubChem BioAssay (Tox21)
